A short description of assay [1]: compounds binding Alexa647 anti-His antibody – biochemical, small-molecule microarray, 635 nm fluorescence, artefact control for SMM control protein annotation, primary screen (AID 1128).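 Note: score merges feature fluorescence with signal-to-noise for each printed compound spot.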 The conditions noted are these: higher = more signal.
For assay [2], the system named is Human papillomavirus type 1a E7 protein (residues 1-88). Nature of the assay: HPV1a E7 small-molecule binders, primary screen, biochemical, small-molecule microarray, residues 1-88, 635 nm (AID 1129). The conditions noted are these: small-molecule microarray binding, fluorescence 635 nm; higher = more signal.
In assay [3] the target is Focal adhesion kinase 1 (Homo sapiens) (UniProt Q05397). Nature of the assay: PTK2 protein binding on printed compound slides – biochemical, small-molecule microarray, 635/667 nm fluorescence, BSA, DTT, primary screen (AID 1130).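 Note: composite of spot emission at 667 nm and signal to noise over triplicate slides.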 The conditions noted are these: 635 nm fluorescence, higher = more signal.
Chain of Focal adhesion kinase 1 (Homo sapiens) (Q05397 whole entry, looked up): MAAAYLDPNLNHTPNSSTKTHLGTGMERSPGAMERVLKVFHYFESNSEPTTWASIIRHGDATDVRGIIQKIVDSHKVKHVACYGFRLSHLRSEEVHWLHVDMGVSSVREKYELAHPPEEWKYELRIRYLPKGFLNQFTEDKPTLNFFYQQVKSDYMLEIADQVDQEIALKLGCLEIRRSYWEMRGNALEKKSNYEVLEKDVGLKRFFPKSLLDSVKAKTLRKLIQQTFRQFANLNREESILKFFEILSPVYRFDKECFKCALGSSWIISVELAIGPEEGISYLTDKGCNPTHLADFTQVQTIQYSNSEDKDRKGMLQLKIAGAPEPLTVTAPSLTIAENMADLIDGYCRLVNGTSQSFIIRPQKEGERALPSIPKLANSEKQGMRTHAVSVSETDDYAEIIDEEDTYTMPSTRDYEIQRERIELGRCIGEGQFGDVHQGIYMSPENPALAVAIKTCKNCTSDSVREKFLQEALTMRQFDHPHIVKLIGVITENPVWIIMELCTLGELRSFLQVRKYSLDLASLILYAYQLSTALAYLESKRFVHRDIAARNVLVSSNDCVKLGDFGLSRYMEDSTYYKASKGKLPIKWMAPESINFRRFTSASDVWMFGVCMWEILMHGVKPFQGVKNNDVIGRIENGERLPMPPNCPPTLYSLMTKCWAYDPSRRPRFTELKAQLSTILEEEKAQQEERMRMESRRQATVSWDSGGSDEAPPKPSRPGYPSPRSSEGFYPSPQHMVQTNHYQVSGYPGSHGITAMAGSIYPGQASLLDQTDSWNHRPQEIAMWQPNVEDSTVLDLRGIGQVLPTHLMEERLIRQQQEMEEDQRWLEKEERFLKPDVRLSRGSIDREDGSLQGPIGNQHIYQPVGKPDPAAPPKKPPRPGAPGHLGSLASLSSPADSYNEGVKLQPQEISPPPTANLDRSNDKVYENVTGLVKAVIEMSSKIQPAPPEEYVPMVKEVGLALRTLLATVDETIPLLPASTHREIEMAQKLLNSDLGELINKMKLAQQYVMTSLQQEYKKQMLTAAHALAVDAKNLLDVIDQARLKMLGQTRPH
The subject of assay [4] is Fibrinogen (Alexa647-labelled). Nature of the assay: Alexa647-fibrinogen binding to printed small molecules – biochemical, small-molecule microarray, 635/667 nm fluorescence, artefact control for SMM control-protein annotation, profiling panel (AID 1131).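 Note: z-score merges 667 nm fluorescence with per-spot signal-to-noise over triplicate slides.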 The conditions noted are these: fibrinogen-A647 binding fluorescence, higher = more signal.
Assay [5] addresses Follistatin (Homo sapiens) (UniProt P19883). Briefly: FST protein binding to printed compounds – biochemical, small-molecule microarray, 635/667 nm fluorescence, primary screen (AID 1132). The conditions noted are these: 635 nm fluorescence, higher = more signal.
Assay [6] has as its target Fibroblast growth factor 2 (Homo sapiens) (UniProt P09038). Nature of the assay: basic fibroblast growth factor binding to printed compounds – biochemical, small-molecule microarray, 635/667 nm fluorescence, primary screen (AID 1133). The conditions noted are these: FGF2, fluorescence 635/667, higher = more signal.
Assay [7] can be described thus: JC-1 mitochondrial potential readout, lung cancer cells – cell-based, A549, JC-1 fluorescence, basal, 24 h, 100 nL, profiling panel (AID 1138).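 Note: A549 lung adenocarcinoma cells under basal conditions with no added stimulus; test concentration not given here.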 The conditions noted are these: higher = more signal.
The test system of another assay is Lefty1. Briefly: Lefty1 protein binding to printed compounds – biochemical, small-molecule microarray, 635/667 nm fluorescence, primary screen (AID 1139). The conditions noted are these: fluorescence 635/667, higher = more signal.
Assay [8] relates to wheat germ agglutinin (Triticum aestivum), Alexa647-labelled. Briefly: Alexa647-WGA lectin binding to printed small molecules – biochemical, small-molecule microarray, 635/667 nm fluorescence, artefact control for SMM control-protein annotation, profiling panel (AID 1140).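 Note: score merges 667 nm feature emission with signal to noise over triplicate slides.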 The conditions noted are these: WGA-A647 binding, 635 nm fluorescence, higher = more signal.
In assay [9] the target is Luciferin 4-monooxygenase (Photinus pyralis) (UniProt P08659). Briefly: inhibition of purified Photinus pyralis luciferase – biochemical, luminescence, purified enzyme, 2006 set, primary screen (AID 1141).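 Note: cell-free assay with purified firefly luciferase at 100 ng per well in PBS; test concentration not given here.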 The conditions noted are these: purified firefly luciferase, SteadyGlo luminescence, 30 min; higher = more signal, called active from +8 up or from −8 down.
Chain of Luciferin 4-monooxygenase (Photinus pyralis) (P08659 whole entry, looked up): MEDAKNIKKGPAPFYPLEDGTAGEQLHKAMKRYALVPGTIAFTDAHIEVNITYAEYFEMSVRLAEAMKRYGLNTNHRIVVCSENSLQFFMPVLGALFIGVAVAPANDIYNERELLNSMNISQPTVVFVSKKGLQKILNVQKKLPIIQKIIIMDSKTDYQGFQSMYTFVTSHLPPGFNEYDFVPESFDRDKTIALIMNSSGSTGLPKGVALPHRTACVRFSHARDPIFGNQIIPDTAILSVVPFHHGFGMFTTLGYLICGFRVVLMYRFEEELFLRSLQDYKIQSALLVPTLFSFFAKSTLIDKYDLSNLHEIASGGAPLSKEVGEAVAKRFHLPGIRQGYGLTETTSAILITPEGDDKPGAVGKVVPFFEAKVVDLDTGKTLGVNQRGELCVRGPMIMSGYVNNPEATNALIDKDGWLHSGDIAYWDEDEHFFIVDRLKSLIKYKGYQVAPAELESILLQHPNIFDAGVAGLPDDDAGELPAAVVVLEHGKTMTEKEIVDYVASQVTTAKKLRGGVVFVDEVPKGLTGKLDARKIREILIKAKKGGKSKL
The test system of assay [10] is Wnt5a (protein binding on small-molecule microarray). Nature of the assay: small molecules binding Wnt5a protein – biophysical, small-molecule microarray, 635/667 nm fluorescence, primary screen (AID 1142).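 Note: fluorescence read at 667 nm with signal to noise per printed feature.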 The conditions noted are these: 635 nm fluorescence, higher = more signal.
Assay [11] can be described thus: ATP-based viability of Huh7 replicon cells – cell-based, CellTiter-Glo luminescence, basal, 48 h, cytotoxicity control for HCV replication inhibitor project, primary screen (AID 1143).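 Note: Huh7 hepatoma cells carrying a hepatitis C replication reporter with no stimulus; test concentration not given here.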 The conditions noted are these: higher = more signal, called active from +8 up or from −8 down.
A short description of assay [12]: Pseudomonas biofilm growth suppression – PAO1 strain, BacTiter-Glo luminescence, LB-PBS, primary screen (AID 1144). The conditions noted are these: P. aeruginosa PAO1 biofilm, 12 h, higher = more signal.
The nature of assay [13]: basal CRE-LacZ reporter activity in PC12 – cell-based, unstimulated, primary screen (AID 1145). The conditions noted are these: no forskolin, luminescence, 4.5 h, higher = more signal, called active from +8 up or from −8 down.
Assay [14] in a line: forskolin-driven CRE-LacZ activity in PC12 – cell-based, CRE-LacZ reporter, forskolin-stimulated, primary screen (AID 1146).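 Note: PC12 cells with 6xCRE LacZ reporter stimulated by forskolin 10 µM; beta-galactosidase reporter signal reflecting CREB driven transcription.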 The conditions noted are these: luminescence, 4.5 h, higher = more signal, called active from +8 up or from −8 down.
Assay [15] deals with Streptavidin (Streptomyces avidinii) (UniProt P22629). Nature of the assay: compounds binding control protein streptavidin – biophysical, small-molecule microarray, 635/667 nm fluorescence, artefact control for SMM compound annotation, primary screen (AID 1147).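 Note: signal reflects streptavidin binding to arrayed compounds as a control protein.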 The conditions noted are these: higher = more signal.
Chain of Streptavidin (Streptomyces avidinii) (P22629 whole entry, looked up): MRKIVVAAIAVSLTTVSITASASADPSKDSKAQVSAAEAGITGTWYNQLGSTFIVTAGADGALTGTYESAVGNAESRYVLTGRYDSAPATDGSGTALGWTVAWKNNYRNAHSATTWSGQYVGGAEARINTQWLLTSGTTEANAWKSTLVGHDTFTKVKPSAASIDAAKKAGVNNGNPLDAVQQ
The nature of assay [16]: probe aInhba binding on compound microarray – biochemical, small-molecule microarray, 635/667 nm fluorescence, primary screen (AID 1148).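 Note: score merges 667nm spot fluorescence with signal-to-noise for antibody binding to printed compounds.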 The conditions noted are these: higher = more signal.
Assay [17] has as its target Torsin-1A (Homo sapiens) (UniProt O14656). Nature of the assay: TOR1A wild-type binding on microarray – cell lysate, small-molecule microarray, lysate, 635/667 nm, primary screen (AID 1149). The conditions noted are these: COS7 hTOR1A-WT lysate, 635 nm fluorescence, higher = more signal.
Assay [18] has the same target. Briefly: torsin A mutant lysate binding on microarrays – cell lysate, small-molecule microarray, COS7 lysate, 635/667 nm fluorescence, primary screen (AID 1150).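 Note: score pools 667 nm emission and signal to noise measuring lysate protein binding.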 The conditions noted are these: COS7 hTOR1A mutant lysate, 635 nm fluorescence, higher = more signal.
Assay [19] has as its system Sonic hedgehog protein (Shh). Briefly: Sonic hedgehog microarray binding compounds – biochemical, small-molecule microarray, 635/667 nm fluorescence, primary screen (AID 1151).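 Note: Shh protein binding to compounds spotted on small-molecule microarray slides; score combines spot fluorescence intensity with signal-to-noise across triplicate slides.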 The conditions noted are these: 635 nm fluorescence, higher = more signal.

SMILES strings stand for the structures. The source made the active and inactive calls. Unless noted, the rule behind the calls is not given here.

Chain of Torsin-1A (Homo sapiens) (O14656 whole entry, looked up): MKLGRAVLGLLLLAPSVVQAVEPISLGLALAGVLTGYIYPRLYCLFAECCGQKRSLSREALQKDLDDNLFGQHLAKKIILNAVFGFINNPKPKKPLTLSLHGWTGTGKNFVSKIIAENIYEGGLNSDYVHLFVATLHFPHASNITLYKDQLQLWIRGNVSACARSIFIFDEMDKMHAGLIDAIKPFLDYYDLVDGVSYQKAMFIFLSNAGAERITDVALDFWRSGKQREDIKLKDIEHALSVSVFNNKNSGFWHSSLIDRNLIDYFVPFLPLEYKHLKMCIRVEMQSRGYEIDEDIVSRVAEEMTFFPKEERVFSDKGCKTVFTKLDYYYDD
Chain of Follistatin (Homo sapiens) (P19883 whole entry, looked up): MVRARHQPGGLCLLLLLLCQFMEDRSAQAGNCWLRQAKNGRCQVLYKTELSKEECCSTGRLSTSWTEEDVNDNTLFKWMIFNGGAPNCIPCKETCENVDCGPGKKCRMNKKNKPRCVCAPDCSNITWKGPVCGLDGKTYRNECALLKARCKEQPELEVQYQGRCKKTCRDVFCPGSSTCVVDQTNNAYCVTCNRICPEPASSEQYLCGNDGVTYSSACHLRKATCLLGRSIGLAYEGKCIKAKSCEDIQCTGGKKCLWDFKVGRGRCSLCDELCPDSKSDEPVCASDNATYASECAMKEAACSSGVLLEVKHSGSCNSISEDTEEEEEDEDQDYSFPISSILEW
Chain of Fibroblast growth factor 2 (Homo sapiens) (P09038 whole entry, looked up): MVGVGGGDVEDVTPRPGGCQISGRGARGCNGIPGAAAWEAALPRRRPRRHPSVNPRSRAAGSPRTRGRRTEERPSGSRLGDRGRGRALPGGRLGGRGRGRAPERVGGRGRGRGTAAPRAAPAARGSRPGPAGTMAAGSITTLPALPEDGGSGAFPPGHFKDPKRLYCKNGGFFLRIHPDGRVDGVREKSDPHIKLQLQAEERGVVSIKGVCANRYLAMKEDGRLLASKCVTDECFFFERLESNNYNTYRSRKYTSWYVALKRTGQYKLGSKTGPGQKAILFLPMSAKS

As to `C[N+](C)(C)CCCCCCNC(=O)[C@H]1C[C@H]2C(=O)N[C@@H](Cc3ccccc3)C(=O)N2[C@H]1c1ccc(O)cc1`, the composite z-score in assay [1] was 1.32; in assay [2] it was 0.0251; in [3], -0.208; in assay [4] it was -0.222; in assay [5] it was 1.34; in assay [6], 0.916. Besides, the composite z-score is 1.34 with Lefty1; 0.112 in assay [8]; 0.121 in assay [10]; -0.215 in assay [15]; -0.0695 in assay [16]; 0.561 with Torsin-1A (Homo sapiens) [17]. Besides, the figures for the composite z-score (with Torsin-1A (Homo sapiens) [18]; in [19]) were 0.313 and 1.94, respectively. For the same molecule, the z-score in [7] was 0.0402; in assay [9], -0.555 (inactive); in assay [11], -0.56 (inactive); in assay [12] it was 0.271 (inactive); in assay [13] it was -1.08 (inactive); in assay [14] it was -0.227 (inactive).

Take `COc1ccc(CN(C2=CC[C@@]3(C(N)=O)C(=O)C(Cl)=C(Cl)C(=O)[C@@]3(C#N)C2)S(=O)(=O)c2ccc(Br)cc2)cc1`: the composite z-score in [1] was 1.89; in assay [2], 0.289; in assay [3] it was 0.0558; in [4] it was 0.115; in [5] it was -0.539; in [6], -0.537. Also, the composite z-score in the assay on Lefty1 is -0.53; in assay [8], 0.324; in [10], -0.0312; in assay [15], 0.62; in assay [16] it was -0.0006; with Torsin-1A (Homo sapiens) [17] it was 0.385. For the same molecule, the figures for the composite z-score (with Torsin-1A (Homo sapiens) [18]; in [19]) were 0.448 and -0.245, respectively. Also, the z-score is -1.87 in assay [7]; -5.26 (inactive) in assay [9]; -3.6 (inactive) in assay [11]; -0.897 (inactive) in [12]; 33.6 (active) in assay [13]; 119 (active) in [14].

On to `NC(N)=NCCCn1cc(CNC(=O)[C@@H](N)Cc2ccccc2)nn1`, for which the composite z-score in assay [1] is 0.499; in assay [2], -0.505; in assay [3] it was -0.242; in assay [4], -0.845; in assay [5], 1.42; in [6], 0.943. The composite z-score in the assay on Lefty1 was 1.05; in assay [8] it was 0.465; in assay [10], -0.0448; in [15], -0.298; in assay [16], 0.017; in the assay with Torsin-1A (Homo sapiens) [17] it was 0.485. In addition, the composite z-score came out at 0.142 with Torsin-1A (Homo sapiens) [18] and 1.08 in assay [19]. In addition, the z-score was -0.55 in assay [7]; 0.36 (inactive) in assay [9]; -0.109 (inactive) in assay [11]; 1.6 (inactive) in [12]; -0.491 (inactive) in assay [13]; 0.35 (inactive) in assay [14].

In the case of `CCOC(=O)C[C@H]1[C@H](OC(=O)c2cc3ccccc3oc2=O)[C@@H](NC(=O)c2ccc(-c3ccccc3)cc2)c2cc(OCCCO)ccc2N1C(=O)c1ccc2ccccc2n1`, the composite z-score in assay [1] was 1.04; in [2] it was 1.15; in [3], 0.553; in [4], 0.458; in assay [5], 1.11; in assay [6], 0.485. Also, the composite z-score in the assay on Lefty1 amounted to 0.964; in assay [8], 0.543; in assay [10], 0.355; in assay [15], 0.207; in [16], 0.166; with Torsin-1A (Homo sapiens) [17], 0.626. Also, the composite z-score with Torsin-1A (Homo sapiens) [18] worked out at 0.572; in assay [19] it was 1.84. Besides, the z-score in assay [7] is -0.408; in assay [9], 0.778 (inactive); in [11] it was -0.168 (inactive); in assay [12], -1.1 (inactive); in assay [13], 1.03 (inactive); in [14] it was 0.644 (inactive).

For `OCCCC1=CC(c2ccc(CN3CCCC3)cc2)N(Cc2sc3ccccc3c2Cl)CC1` (stereo not given), the composite z-score turned out to be 2.68 in assay [1]; 1.07 in [2]; 0.609 in assay [3]; 0.311 in assay [4]; 1.19 in [5]; 1.38 in assay [6]. The composite z-score was determined as 0.649 in the assay with Lefty1; 0.483 in [8]; 0.774 in assay [10]; 0.37 in assay [15]; 0.0633 in assay [16]; 0.598 with Torsin-1A (Homo sapiens) [17]. Further, the results for the composite z-score (in the assay with Torsin-1A (Homo sapiens) [18]; in assay [19]) were 0.842 and 1.46, respectively. Moreover, the z-score in [7] was 2.11; in assay [9], -1.01 (inactive); in assay [11], -2.99 (inactive); in assay [12], 0.00672 (inactive); in assay [13], 0.96 (inactive); in assay [14], -0.134 (inactive).

The values are drawn from PubChem BioAssay.
